Source: PubChem BioAssay (The Scripps Research Institute Molecular Screening Center)
PME-1 primary – PME-1 (human) inhibition | Q9Y570 | recombinant PME-1, FP-Rh probe fluorescence polarization | inhibition, % at 5.9 µM | actives 0.53% (n = 320,000);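 active means inhibition above the campaign mean of all compounds plus 3 SD, cut at about 26% in these data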;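 further: competitive labeling of PME-1 active site by serine hydrolase directed probe; inhibitors block probe labeling so polarization falls and inhibition rises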
Fam108B inh – blocks mouse Fam108B hydrolase in RBBP9 counter-screen | actives 0.33% (n = 300,000) | inhibition, % at 9.51 µM | recombinant Fam108B, FP-Rh probe fluorescence polarization;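 active means inhibition above the screen mean inhibition plus 3 SD, computed separately per campaign, cut at about 18% in these data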;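 further: inhibitors lower polarization as less probe binds the enzyme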
PAFAH2 FP inh – inhibitors of human PAFAH2. inhibition, % at 3.39 µM. recombinant PAFAH2, FP-rhodamine activity probe, fluorescence polarization. actives 0.99% (n = 340,000). AID 492956;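 active means inhibition above the mean over all tested compounds plus 3 SD, cut at about 30% in these data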;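 further: inhibitors block probe labeling of enzyme so polarization drops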
pPAFAH inh – pPAFAH (human) enzyme inhibition; recombinant pPAFAH, FP-rhodamine probe fluorescence polarization; Q13093; AID 463082; actives 1.5% (n = 330,000); inhibition, % at 3.39 µM;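 active means inhibition above the mean inhibition across the screen plus 3 SD, cut at about 25% in these data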;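 further: inhibitors block binding of the rhodamine activity-based probe so polarization drops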
PAFAH1B3 inh – inhibitors of human PAFAH1B3; Q15102; inhibition, % at 3.39 µM; AID 492972; actives 0.28% (n = 340,000); recombinant PAFAH1B3, FP-rhodamine probe, fluorescence polarization;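 active means inhibition above the screen-wide average of all tested compounds plus 3 SD, cut at about 25% in these data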
Target sequence (Q15102 whole entry, looked up): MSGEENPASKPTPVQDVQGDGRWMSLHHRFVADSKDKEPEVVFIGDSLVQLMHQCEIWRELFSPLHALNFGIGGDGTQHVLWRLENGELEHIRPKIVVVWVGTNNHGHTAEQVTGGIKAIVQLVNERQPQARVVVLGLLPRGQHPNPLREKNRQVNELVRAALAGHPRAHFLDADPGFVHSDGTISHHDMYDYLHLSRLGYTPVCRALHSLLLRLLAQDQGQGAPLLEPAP
PAFAH1B2 inh – blocks human PAF acetylhydrolase 1b catalytic subunit 2. P68402. inhibition, % at 3.39 µM. recombinant PAFAH1B2, FP-rhodamine activity probe, fluorescence polarization. actives 1.2% (n = 340,000). AID 492953;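 active means inhibition above the mean of all tested compounds plus 3 SD, cut at about 24% in these data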
Target sequence (P68402 whole entry, looked up): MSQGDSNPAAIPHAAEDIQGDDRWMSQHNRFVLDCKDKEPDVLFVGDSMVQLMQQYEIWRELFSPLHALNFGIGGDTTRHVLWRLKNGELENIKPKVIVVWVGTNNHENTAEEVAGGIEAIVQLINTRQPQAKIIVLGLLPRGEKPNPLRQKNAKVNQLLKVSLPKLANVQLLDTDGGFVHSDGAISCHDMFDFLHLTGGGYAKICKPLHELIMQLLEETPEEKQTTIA
A number is an active result; i = inactive; nt = not tested or not shown. Sampled rows, rich in hits. Any-hit rate of the full collection: about 2.8%.

SMILES	PME-1 primary	Fam108B inh	PAFAH2 FP inh	pPAFAH inh	PAFAH1B3 inh	PAFAH1B2 inh
CN(c1ccc(OCC(=O)N2CCN(c3ccc(F)cc3)CC2)cc1)S(=O)(=O)c1cccs1	i	i	i	i	i	i
CC1(C)C[C@H]2C3=CCC4[C@@]5(C)CC[C@H](O)[C@@](C)(CO)C5CC[C@@]4(C)[C@]3(C)C[C@@H](O)[C@@]2(CO)[C@@H](O)[C@@H]1O (some centres undefined)	nt	nt	i	i	i	i
CCOC(=O)Nc1sc(C)c(C)c1C(=O)OCC	i	i	i	i	i	i
COc1ccccc1-n1cnc2cc(NS(=O)(=O)c3ccc(Br)cc3)ccc21	i	i	i	i	i	24.7
N/C(=N\OC(=O)c1ccccc1)c1cccnc1	i	i	i	i	i	i
COc1ccc(C2(SCC(N)C(=O)O)c3ccccc3-c3ccccc32)cc1 (centres undefined)	nt	nt	i	nt	i	i
Cc1ccc(C)c(CNC(=O)Nc2ccccc2)c1	i	i	i	i	i	i
COC(=O)N1C(=O)[C@](c2ccc(OC)cc2)(C(C)C)N1C(=O)OC	49	i	i	i	i	i
O=C(NCCCCc1ccccc1)c1cccc(NC(=O)C2CCCC2)c1	nt	nt	i	nt	i	i
CCN1CCN(c2ccc(NC(=O)c3ccc(Cl)c(N4CCCC4=O)c3)cc2)CC1	i	i	i	i	i	i
COc1ccc(C2=CC(=O)C[C@H](c3ccc(Cl)cc3)C2)cn1	i	nt	i	i	i	i
CC1(C)NC(=O)N(CCCCOc2ccc(Br)cc2Cl)C1=O	i	i	i	i	i	24
O=C1C(=O)C(c2ccccc2)C(=O)C1c1ccccc1 (centres undefined)	nt	nt	i	nt	i	32
O=C(NCc1ccccc1)C1CCN(S(=O)(=O)c2ccc(Cl)cc2)CC1	44	i	i	i	i	i
CC(C)C(CCNCc1ccccn1)c1ccc(Cl)cc1 (centres undefined)	i	i	45	i	35	45
CCCC(=O)Nc1nc(C)c(-c2csc(Nc3ccccc3C)n2)s1	i	i	i	i	i	i
O=C(O)c1ccc(N=Nc2c(O)[nH]c3cc(Cl)ccc23)cc1	53	i	i	i	i	i
CCN(CC(=O)NCc1ccc(F)cc1)C(=O)c1ccc2c(c1)OCO2	i	nt	i	i	i	i
COc1ccc(C2=NCCn3nc4ccccc4c32)cc1	i	i	i	i	i	i
COc1ccc(N2CCN(C(=O)C3CCN(S(=O)(=O)c4ccc(F)cc4)CC3)CC2)cc1	42	i	i	i	i	i
S=c1[nH]nc(-c2cc(-c3ccccc3)n[nH]2)n1/N=C/C=C/c1ccco1	i	i	nt	26.1	nt	nt
COc1cc(CCC(=O)Nc2ccc(C)c(S(=O)(=O)N3CCCCCC3)c2)cc(OC)c1OC	i	nt	i	i	i	i
O=C(O)C1OC(Oc2c(-c3ccc(O)c(O)c3)oc3cc(O)cc(O)c3c2=O)C(O)C(O)C1O (centres undefined)	i	i	nt	i	nt	nt
C#CCOCCOCCOCCNc1nc(N2CCN(C(=O)CCCCCCCCCCNC(=O)Cn3cc(C[C@@H](C)O)nn3)CC2)nc(N2CCN(C(=O)CCCCCCCCCCNC(=O)[C@H](CCCCN)n3cc(CCCC(=O)O)nn3)CC2)n1	i	i	i	25	i	i
Cc1ccc(-c2cnc(C3CC3)o2)cc1S(=O)(=O)Nc1ccccc1	i	i	i	31	i	i
SMILES	PME-1 primary	Fam108B inh	PAFAH2 FP inh	pPAFAH inh	PAFAH1B3 inh	PAFAH1B2 inh
S=C1NCCOCCNC(=S)NCCOCCOCCN1	i	i	i	25.5	i	i
COc1ccc(C(=O)Oc2ccc(C(=S)N3CCOCC3)cc2)cc1	i	i	i	i	i	i
S=c1[nH]c(-c2ccccc2)cn1/N=C/c1cccc2ccccc12	28.3	i	i	i	i	i
O=C1c2cccc3c([N+](=O)[O-])ccc(c23)C(=O)N1c1nccs1	i	i	i	i	33	i
Cc1ccc(C(C)C)c(OCC(=O)NNCC(=O)Nc2cccc(F)c2)c1	nt	nt	i	i	i	25
COc1ccc(OCC(=O)OCC(=O)Nc2cc(S(=O)(=O)N3CCOCC3)ccc2Cl)cc1	nt	nt	i	29.1	i	i
Nc1ccc(Oc2ccc3nc(-c4ccccc4)c(-c4ccccc4)nc3c2)cc1	i	i	i	i	i	i
CC1CCCC(=NNc2ccc3ccccc3n2)C1 (centres undefined)	nt	nt	i	nt	i	i
Cc1ccc(C)c(OCCCCN2CCNCC2)c1C	i	i	i	i	i	i
COc1cc(/C=C(\CCC(=O)O)c2nc3ccccc3s2)ccc1OCC(=O)Nc1c(Cl)cccc1Cl	nt	nt	i	i	i	67
Cc1cccc(CCNS(=O)(=O)c2cc3c(cc2C)NC(=O)CO3)c1	i	i	i	i	i	i
Cc1ccsc1/C=C/C1=Cc2c(sc(NC(=O)CSc3n[nH]c(N)n3)c2C#N)C(C)(C)C1	i	i	i	32	i	i
COc1cccc(NC(=O)CCC(=O)Nc2ccc3nc(N4CCOCC4)cc(C)c3c2)c1	i	i	i	i	i	i
O=C(O)CC/C(=C\c1ccc2c(c1)OCO2)c1nc2ccccc2s1	i	i	i	i	i	i
COc1ccc(CNC(=O)C(=O)NCC2OCCCN2S(=O)(=O)c2cccs2)cc1 (centres undefined)	i	i	i	i	i	27
O=C(Nc1nnc(Cc2ccccc2)s1)C1CCN(C(=O)c2ccco2)CC1	i	i	i	i	i	i
Brc1ccc(CSc2nnc(-c3cnccn3)n2Cc2ccco2)cc1	i	i	i	i	i	29.8
CCN1CCN(C(c2cccs2)C(C)NC(=S)NC2CCCCC2)CC1 (centres undefined)	i	i	i	34	i	i
Cc1cc(=O)oc2c(C)c(OC(C)C(=O)N3CC[C@@]4(O)CCCC[C@H]4C3)ccc12 (some centres undefined)	i	i	i	i	i	i
CCCn1c(N)c(N(CCOC)C(=O)CCC2CCCCC2)c(=O)[nH]c1=O	i	nt	i	i	i	i
O=C(NCC(O)c1ccccc1)c1ccc(Cl)c(S(=O)(=O)N2CCCCC2)c1 (centres undefined)	i	i	i	i	i	i
COc1ccc(C(=O)/C=C/c2cccs2)c(OC(=O)N2CCOCC2)c1	i	i	i	i	i	i
CCc1ccc(Nc2nnc(SCC(=O)c3c(N)n(C4CC4)c(=O)[nH]c3=O)s2)cc1	i	nt	i	i	i	i
CC1(C)CC(NC(=O)c2cccc(S(=O)(=O)Nc3cccc(Cl)c3)c2)CC(C)(C)N1	i	nt	i	27	i	i
CCOc1ccc(NC(=O)CN(c2ccc(OC)cc2)S(=O)(=O)c2cccs2)cc1	i	nt	i	i	i	i
O=C(COc1ccc(S(=O)(=O)Nc2ccccc2)cc1)N1CCOCC1	i	i	i	27	i	i
COc1ccc(-c2csc(Nc3ccc(S(=O)(=O)Nc4cc(C)on4)cc3)n2)cc1	i	i	i	27	i	i
